HPGD inh = inhibitors of human 15-hydroxyprostaglandin dehydrogenase (HPGD). actives 4.3% (n = 150,000). P15428. Potency, µM, without a hit: at the highest dose activity change, negative = inhibition, actives largely listed as inhibitors. purified HPGD, NADH fluorescence kinetic, PGE2 substrate. AID 894; further: potency means the concentration at half of the fitted maximal effect
Target sequence (P15428 whole entry, looked up): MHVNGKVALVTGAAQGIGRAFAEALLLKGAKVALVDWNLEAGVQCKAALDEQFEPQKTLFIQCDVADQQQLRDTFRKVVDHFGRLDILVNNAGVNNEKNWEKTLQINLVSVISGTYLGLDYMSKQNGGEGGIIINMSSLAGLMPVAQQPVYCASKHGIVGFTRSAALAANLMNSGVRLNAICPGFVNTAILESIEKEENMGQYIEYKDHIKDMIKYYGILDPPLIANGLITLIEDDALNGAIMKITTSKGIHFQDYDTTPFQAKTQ
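NADH formation kinetics: reaction with 30 uM PGE2 and 1 mM NAD+ (final), 20 nM enzyme, Tris-HCl pH 8 with Tween 20, after 15 min compound preincubation at room temperature. Fluorescence change, last versus first of five reads.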
PNC assembly inh = blocks assembly of the perinucleolar compartment; PC3M PTB-GFP, PNC prevalence imaging, 16 h; active compounds read low; activity change (PNC), negative = inhibition, % at 10 µM; actives 3.1% (n = 140,000);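 active means readout at or below -70, meaning at least 70% loss of cells showing the perinucleolar compartment, a nuclear body marking cancer cells; inconclusive means readout between -30 and a set limit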;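 further: plate controls were DMSO wells for no effect and camptothecin positive control wells for full effect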
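Compounds are pinned in duplicate onto adhered PC3M cells stably expressing GFP-tagged PTB and incubated 16 h at 37 C. Cells are then fixed, nuclei stained with Hoechst, and PNC-positive cells counted.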
ALDH1A1 inh = ALDH1A1 (human) enzyme inhibition | actives 7.3% (n = 220,000) | Potency, µM (highest dose often 75.3 µM), without a hit: top-dose activity, negative = inhibition, most hits filed as inhibitors | AID 1030 | Purified ALDH1A1, NADH fluorescence, propionaldehyde substrate | P00352;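 further: potency means the concentration at half of the fitted maximal effect; plate controls were no enzyme wells and a reference inhibitor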
IMPase cell inh = membrane-permeable compound that blocks inositol monophosphatase. P97697. inhibition (IP1 accumulation), % at 46.1 µM. CHO-M1 cells, IP1 accumulation, HTRF TR-FRET ratio. 120,000 tested, under 10 active; active means well fitted curve in the direction sought with a large enough effect in the signal ratio, not every such curve was filed as active; inconclusive means small, poorly fitted or top-dose-only effect, or a change in a side signal; inactive means no such curve, though single readings can be large or run the other way; the % refers to the signal ratio;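 further: cells stimulated with carbachol in lithium chloride buffer; plate controls were DMSO basal wells for no effect and reference inhibitor wells for full effect; higher means more IMPase inhibition seen as more IP1 and lower FRET ratio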
Target sequence (P97697 whole entry, looked up): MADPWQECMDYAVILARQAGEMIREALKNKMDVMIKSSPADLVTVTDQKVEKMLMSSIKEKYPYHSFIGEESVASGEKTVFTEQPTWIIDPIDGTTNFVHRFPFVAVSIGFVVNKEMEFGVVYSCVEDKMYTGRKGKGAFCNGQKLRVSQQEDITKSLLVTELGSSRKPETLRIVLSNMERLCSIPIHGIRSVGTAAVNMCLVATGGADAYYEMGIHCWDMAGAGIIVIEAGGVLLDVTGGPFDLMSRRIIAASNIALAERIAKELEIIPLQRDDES
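Seeded CHO-M1 cells were dosed with compound at up to 46 uM, stimulated with carbachol for 30 min, then lysed in IP-One detection reagents. Higher IP1 lowers the TR-FRET signal.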
IMPase Li inh = cell-permeable IMPase inhibitors with lithium potentiation; CHO-M1 cells, IP1 TR-FRET (IP-One), carbachol + lithium; actives 0.35% (n = 210,000); Potency, µM (doses to about 59.4 µM), for inactives: top-dose activity, negative = IMPase inhibition, most hits filed as inhibitors; active means well fitted curve in the direction sought with a large enough effect; inconclusive means small, poorly fitted or top-dose-only effect, or another doubt; inactive means no such curve, though single readings can be large; an effect the other way counts as inactive or inconclusive;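 further: IP1 builds up when IMPase is blocked and the TR-FRET signal falls; potency means the concentration at half of the fitted maximal effect; plate controls were basal vehicle for no effect and high inhibitor control for full effect; nearly all actives have a fitted effect of over 50% in size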
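CHO cells stably expressing M1 receptor (2000/well) were cultured 16–30 h, then exposed to compounds with a small lithium addition for 30 min at 37C. IP1 was measured by TR-FRET competition; AC50 from Hill fits.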
ALOX12 inhib = inhibitors of human 12-lipoxygenase (ALOX12) | purified 12-hLO, xylenol orange hydroperoxide absorbance | Potency, µM (titrated, usually from 57.1 µM), for inactives: at the highest dose activity change, negative = inhibition, most hits filed as inhibitors | actives 0.12% (n = 150,000) | AID 1452 | P18054; active means well fitted curve in the direction sought with a large enough effect; inconclusive means small, poorly fitted or top-dose-only effect, or another doubt; inactive means no such curve, though single readings can be large; an effect the other way counts as inactive or inconclusive; further: potency means the concentration at half of the fitted maximal effect; nearly all actives have a fitted effect of over 55% in size
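Hydroperoxide formation by human 12-lipoxygenase from 40 uM arachidonic acid was followed colorimetrically via ferric-xylenol orange complex, using the 573/405 nm absorbance ratio. Enzyme concentration was 150 nM, with 30 min reaction at room temperature.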
The depositor's hits bear a star; ! = a repeat was not active; [ ] = dose if it differs, or a comment. The list is not random: actives were taken first. Their share in the collection is about 11%. Unless noted, the call rests on the fitted dose curve; in most records, active means well fitted inhibition curve with a large enough effect (not every such curve was filed as active); inconclusive means small, poorly fitted or top-dose-only effect, or another doubt; inactive means no such curve, though single readings can be large or run the other way. Unless noted, on the % scale 0 is the no-effect control and ±100 the full control effect.

Results for CN1Cc2ccccc2[C@@H]2c3cccc4[nH]cc(c34)C[C@H]21 ?
HPGD inh: -27%; ALDH1A1 inh: 16µM*!; IMPase cell inh: 15; IMPase Li inh: 9%; ALOX12 inhib: -2%

How did NC(=O)c1ncn([C@H]2O[C@@H](CO)[C@@H](O)[C@@H]2O)n1 do in these assays?
HPGD inh: -4%; ALDH1A1 inh: -5%[20.9 µM]; IMPase cell inh: -3[20.6 µM]; IMPase Li inh: -1%; ALOX12 inhib: 3%[25.6 µM]

Results for C=CCOc1ccc(CC2C(=O)N(C)C(=O)N(C)C2=O)cc1 ?
HPGD inh: -2%; PNC assembly inh: -16; ALDH1A1 inh: inconclusive; IMPase cell inh: -6; IMPase Li inh: -6%; ALOX12 inhib: 1%

Results for O=S(=O)(O)F ?
HPGD inh: -23%; ALDH1A1 inh: -82%; IMPase Li inh: -2%; ALOX12 inhib: -2%

How did COc1ccc(-n2cnc3cc(C(=O)N4CCC5(CC4)OCCO5)ccc32)cc1 do in these assays?
ALDH1A1 inh: inconclusive; IMPase Li inh: 4%

Results for COc1ccc(N2C(=O)NC(=O)/C(=C/c3ccc(N4CCOCC4)cc3)C2=O)cc1 ?
ALDH1A1 inh: 10µM*; IMPase Li inh: 8%

What do the screens show for `C=CCN1C(=O)/C(=C/c2cccs2)C(=O)NC1=S`?
HPGD inh: 3.2µM*; PNC assembly inh: inconclusive; ALDH1A1 inh: 8.9µM*; IMPase cell inh: 3; IMPase Li inh: 11%; ALOX12 inhib: -13%

Results for O=C(O)c1cc[c]([Hg][Cl])cc1 ?
HPGD inh: 0.28µM*; ALDH1A1 inh: 5.5µM*; IMPase cell inh: 1; IMPase Li inh: 7%; ALOX12 inhib: inconclusive

What do the screens show for `N#CC(C#N)=Cc1cccnc1`?
ALDH1A1 inh: 3.2µM*; IMPase Li inh: 4%

How did O=C(c1cc2c(s1)CCCC2)N1CCC2(CC1)OCCO2 do in these assays?
HPGD inh: 25µM*; PNC assembly inh: -26; ALDH1A1 inh: 11µM*; IMPase cell inh: -1; IMPase Li inh: 17%[38.3 µM]; ALOX12 inhib: 1%

How did O=C(O)c1ccccc1-c1c2cc(Br)c(=O)cc-2oc2[c]([Hg])c(O)c(Br)cc12 do in these assays?
HPGD inh: 2.2µM*; ALDH1A1 inh: 4.5µM*; IMPase cell inh: 23[20.6 µM]; IMPase Li inh: 149%; ALOX12 inhib: inconclusive

Results for CCCn1nc2ccccc2c1P(=O)(N1CCOCC1)N1CCOCC1 ?
HPGD inh: -1%; PNC assembly inh: -90*; ALDH1A1 inh: 4%; IMPase cell inh: 3; IMPase Li inh: -4%[38.3 µM]; ALOX12 inhib: -2%

Results for Brc1cccc(-c2ccccc2)c1 ?
HPGD inh: -2%; ALDH1A1 inh: 10%; IMPase Li inh: -5%; ALOX12 inhib: -3%

What do the screens show for `C/C=C(/C)C(=O)O[C@H]1C(C)=C2C([C@@H]1OC(=O)CCCCCCC)[C@@](C)(OC(C)=O)C[C@@H](OC(=O)CCC)[C@@]1(O)[C@H]2OC(=O)[C@@]1(C)O` (some centres not stated)?
HPGD inh: inconclusive; ALDH1A1 inh: inconclusive; IMPase Li inh: 2%

What do the screens show for `COc1ccc(NC(=O)N2CCCC3(CCN(C(=O)Oc4ccccc4)CC3)C2)cc1`?
HPGD inh: -2%; ALDH1A1 inh: inconclusive; IMPase Li inh: 14%; ALOX12 inhib: 0%

How did O=C(O)CCn1cc(C=C2C(=O)NC(=S)NC2=O)c(-c2cc3ccccc3oc2=O)n1 do in these assays?
ALDH1A1 inh: inconclusive; IMPase Li inh: -14%

How did O=c1[nH]c(=S)n(Cc2ccc(F)cc2)c(O)c1C=NCC1CCCO1 (configuration not stated) do in these assays?
HPGD inh: 28µM*; PNC assembly inh: inconclusive; ALDH1A1 inh: inconclusive; IMPase cell inh: -10; IMPase Li inh: 27%[38.3 µM]; ALOX12 inhib: 7%

How did Oc1ccccc1/C=N/NP(=S)(c1ccccc1)c1ccccc1 do in these assays?
ALDH1A1 inh: inconclusive; IMPase Li inh: 10%

How did Nc1nc(=S)c2ncn(C3OC(CO)C(O)C3O)c2[nH]1 (configuration not stated) do in these assays?
ALDH1A1 inh: 7.9µM*

How did O=Cc1cn(Cc2c(F)cccc2Cl)c2ccccc12 do in these assays?
ALDH1A1 inh: 3.2µM*; IMPase Li inh: 8%

How did CCCCC[CH2][Hg][S]C1=C2N=CNC2NC(N)=N1 (configuration not stated) do in these assays?
HPGD inh: 0.71µM*; ALDH1A1 inh: 0.32µM*; IMPase Li inh: 19%

Results for CCN(CC)c1ccc(C=C2C(=O)N(C)C(=S)N(C)C2=O)o1 ?
HPGD inh: -13%; PNC assembly inh: 33; ALDH1A1 inh: -14%; IMPase Li inh: 6%; ALOX12 inhib: -1%

How did C=C(Cl)Cl do in these assays?
HPGD inh: -5%; ALDH1A1 inh: -5%; IMPase Li inh: 3%; ALOX12 inhib: 2%

Results for O=C1NC(=O)C(=Cc2ccc(Oc3ccc([N+](=O)[O-])cc3)cc2)C(=O)N1 ?
ALDH1A1 inh: inconclusive; IMPase Li inh: 3%

What do the screens show for `Cc1c(N=Nc2c(O)[nH]c(=S)[nH]c2=O)c(=O)n(-c2ccccc2)n1C`?
HPGD inh: 28µM*; PNC assembly inh: 87; ALDH1A1 inh: 22µM*; IMPase cell inh: 23; IMPase Li inh: 19%; ALOX12 inhib: 2%

What do the screens show for `N#Cc1cccc(NC(=O)N2CC[C@@]3(CCCN(C(=O)Oc4ccccc4)C3)C2)c1`?
HPGD inh: -5%; ALDH1A1 inh: -16%; IMPase Li inh: 27%; ALOX12 inhib: 0%

What do the screens show for `CC(N)C(O)c1ccc(O)c(O)c1` (configuration not stated)?
HPGD inh: 3%; ALDH1A1 inh: 1%; IMPase Li inh: -5%; ALOX12 inhib: -4%

Results for CCN1C[C@]2(C)CC[C@@H](O)[C@]34[C@@H]5CC6[C@@H](OC)C[C@@](O)([C@H]5[C@@H]6O)[C@@H](C[C@@H]23)[C@H]14 ?
IMPase cell inh: inconclusive; ALOX12 inhib: -3%

Results for c1ccc(N=NNc2ccccc2)cc1 ?
HPGD inh: -4%; ALDH1A1 inh: -78%; IMPase Li inh: -1%; ALOX12 inhib: -20%

Source: PubChem (National Center for Advancing Translational Sciences (NCATS))
